Reference: PubChem BioAssay (NCATS)
Values joined by “and” are separate entries in the source; they are usually repeats but may differ in a detail not shown here. Identical values can stand only once. Records with an inconclusive call do not appear. A call without a number means that no potency is given here. Active and inactive are the calls of the source. Calls come from the whole dose curve; as a rule, active = well fitted inhibition curve with a large enough effect; inconclusive = small, poorly fitted or top-dose-only effect; inactive = flat fitted curve, though single readings scatter.

Tests used:
Test in all cases: qHTS profiling for inhibitors of Plasmodium falciparum proliferation (AID 504749); note: nearly all actives have a fitted effect of over 60% in size
Conditions in all cases: P. falciparum in erythrocytes, SYBR Green DNA, 72 h; series mostly up to 28.7 µM
CP269 = test system: CP269
Procedure, shortened: (§1)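 In a 72 h erythrocytic culture (37 C, humidified, 5% CO2) at 2.5% hematocrit and 0.3% starting parasitemia, compounds were tested; SYBR Green I in detergent lysis buffer stained parasite DNA overnight.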

CP286 = test system: CP286
Procedure, shortened: as §1

CP291 = test system: CP291
Procedure, shortened: as §1

CP297 = test system: CP297
Procedure, shortened: as §1

CP305 = test system: CP305
Procedure, shortened: as §1

CP315 = test system: CP315
Procedure, shortened: as §1

CP325 = test system: CP325
Procedure, shortened: as §1

CP329 = test system: CP329
Procedure, shortened: as §1

CP335 = test system: CP335
Procedure, shortened: as §1

DFO2036 = test system: DFO2036
Procedure, shortened: as §1
Potency is the fitted concentration of half-maximal effect.

SMILES	Potency (CP269)	Potency (CP286)	Potency (CP291)	Potency (CP297)	Potency (CP305)	Potency (CP315)	Potency (CP325)	Potency (CP329)	Potency (CP335)	Potency (DFO2036)
CCN(CC)C(C)C(=O)c1ccccc1 (centres undefined)	inactive	inactive	inactive	inactive	inactive	inactive	inactive	inactive	inactive	inactive
COP(=S)(OC)Oc1ccc(Sc2ccc(OP(=S)(OC)OC)cc2)cc1	inactive	inactive	inactive	inactive	inactive	inactive	inactive	inactive	inactive	inactive
COP(=O)(OC)C(O)C(Cl)(Cl)Cl (centres undefined)	inactive	inactive	inactive	inactive	inactive	inactive	inactive	inactive	inactive	inactive
CCCCCCCCCCCC[N+](C)(C)CCOc1ccccc1	10.7 µM (active)	2.51 µM (active)	8.49 µM (active)	13.5 µM (active)	8.49 µM (active)	15.1 µM (active)	9.53 µM (active)	13.5 µM (active)	6.01 µM (active)	5.01 µM (active)
COP(=O)(OC)OC=C(Cl)Cl	inactive	inactive	inactive	inactive	inactive	inactive	inactive	inactive	inactive	inactive
COC(=O)C1=CCCN(C)C1	inactive	inactive	inactive	inactive	inactive	inactive	inactive	inactive	inactive	inactive
CNC(=O)NC(O)C(Cl)(Cl)Cl (centres undefined)	inactive	inactive	inactive	inactive	inactive	inactive	inactive	inactive	inactive	inactive
CCC(=O)O[C@H]1CC[C@H]2[C@@H]3CCC4=CC(=O)CC[C@]4(C)[C@H]3CC[C@]12C	inactive	inactive	inactive	inactive	inactive	inactive	inactive	inactive	inactive	inactive
CCS(=O)(=O)C(C)(C)S(=O)(=O)CC	inactive	inactive	inactive	inactive	inactive	inactive	inactive	inactive	inactive	inactive
CCC1(CC)C(=O)NC(=O)NC1=O	inactive	inactive	inactive	inactive	inactive	inactive	inactive	inactive	inactive	inactive
CCN(Cc1ccc(Cl)nc1)/C(=C/[N+](=O)[O-])NC	inactive	inactive	inactive	inactive	inactive	inactive	inactive	inactive	inactive	inactive
Cc1ncc2n1-c1ccc(Cl)cc1C(c1ccccc1F)=NC2	inactive	inactive	inactive	inactive	inactive	inactive	inactive	inactive	inactive	inactive
CCOC(=O)NC(O)C(Cl)(Cl)Cl (centres undefined)	inactive	inactive	inactive	inactive	inactive	inactive	inactive	inactive	inactive	inactive
C[C@H]1C(=O)O[C@@H]2CCN3CC=C(COC(=O)[C@](C)(O)[C@]1(C)O)[C@H]23	inactive	inactive	inactive	inactive	inactive	inactive	inactive	inactive	inactive	inactive
CC[n+]1c(-c2ccccc2)c2cc(N)ccc2c2ccc(N)cc21	120 nM (active) and 478 nM (active)	70.8 nM (active) and 158 nM (active)	151 nM (active) and 601 nM (active)	169 nM (active) and 478 nM (active)	84.9 nM (active) and 379 nM (active)	478 nM (active) and 1.69 µM (active)	95.3 nM (active) and 379 nM (active)	107 nM (active) and 426 nM (active)	84.9 nM (active) and 239 nM (active)	89.1 nM (active) and 251 nM (active)
c1ccc2nc(N3CCNCC3)ccc2c1	inactive	inactive	inactive	inactive	inactive	inactive	inactive	inactive	inactive	inactive
O=C(O)c1nn(Cc2ccc(Cl)cc2Cl)c2ccccc12	inactive	inactive	inactive	inactive	inactive	inactive	inactive	inactive	inactive	inactive
COCC(=O)N(c1c(C)cccc1C)C(C)C(=O)OC (centres undefined)	inactive	inactive	inactive	inactive	inactive	inactive	inactive	inactive	inactive	–
O=c1n(Cl)c(=O)n(Cl)c(=O)n1Cl	inactive	inactive	inactive	inactive	inactive	inactive	inactive	inactive	inactive	inactive
CCC1(c2ccccc2)CCC(=O)NC1=O (centres undefined)	inactive	inactive	inactive	inactive	inactive	inactive	inactive	inactive	inactive	inactive
CCNc1nc(Cl)nc(NCC)n1	inactive	inactive	inactive	inactive	inactive	inactive	inactive	inactive	inactive	inactive
CN(C)C(=S)SSC(=S)N(C)C	2.13 µM (active)	1.26 µM (active)	3.01 µM (active)	4.26 µM (active)	2.39 µM (active)	4.78 µM (active)	2.39 µM (active)	3.79 µM (active)	1.51 µM (active)	2.82 µM (active)
CC(C)(C)OC(=O)c1ncn2c1[C@@H]1CCCN1C(=O)c1c(Br)cccc1-2	inactive	inactive	inactive	inactive	inactive	inactive	inactive	inactive	inactive	inactive
CCCCCCCCC(=O)NCc1ccc(O)c(OC)c1	inactive	inactive	inactive	inactive	inactive	inactive	inactive	inactive	inactive	inactive
CC(C)[N+](C)(CCC(C(N)=O)(c1ccccc1)c1ccccc1)C(C)C	inactive	inactive	inactive	inactive	inactive	inactive	inactive	inactive	inactive	inactive
NCc1cccnc1	inactive	inactive	inactive	inactive	inactive	inactive	inactive	inactive	inactive	inactive
